This is part of a sample that, as a whole, favours compounds with a hit. Of some 83,000 tested, about 20% had one in any assay.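 Plates (96-well) were seeded with cells, treated with compound at one concentration, and incubated for 48 hours before percent growth was determined.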 A number with no mark means an inactive call. Calls of active or inactive are those of the source. Rule for the calls: active = growth percent below 10; inactive = the rest.

The values below come from PubChem BioAssay (NCI).

Common to all, as to assay: NCI-60 one-dose screen, 48 h (100 = growth as untreated, 0 = no growth, -100 = all killed)
Details in all cases: 10 µM unless noted

For assay [1], the system named is SR leukemia.
For assay [2], the system named is RPMI-8226 leukemia.
Assay [3] has as its system OVCAR-8 ovarian.
The test system of assay [4] is OVCAR-5 ovarian.
Assay [5] has as its system OVCAR-4 ovarian.
Assay [6] has as its system SK-OV-3 ovarian.
Assay [7] deals with IGROV1 ovarian.
The subject of assay [8] is OVCAR-3 ovarian.
Assay [9] has as its system HS 578T breast.
The subject of assay [10] is NCI/ADR-RES ovarian.
In assay [11] the test system is T-47D breast.
The test system of assay [12] is BT-549 breast.
For assay [13], the system named is MDA-MB-435 melanoma.
The subject of assay [14] is SW-620 colon.
Assay [15] deals with MCF7 breast.
Assay [16] deals with HCT-116 colon.
In assay [17] the test system is HCC-2998 colon.
The test system of assay [18] is KM12 colon.

Regarding `O=C(CCCCCCN1CC(=O)N2[C@@H](c3ccc(Cl)c(Cl)c3)c3[nH]c4ccccc4c3C[C@H]2C1=O)NO`, the growth in [1] was 7.56% (active); in assay [2] it was 6.04% (active); in [3], 50.3%; in [4], 46.3%; in [5], 45.6%; in assay [6], 73.6%. Besides, the growth in [7] is -10.5% (active); in [8], 35.3%; in [9], 64.8%; in assay [10], 93.3%; in assay [11] it was 27.9%; in assay [12] it was 63.7%. Also, the growth is 47.3% in assay [13]; 33% in assay [14]; 29% in assay [15]; 23.2% in [16]; 61.9% in assay [17]; 69.8% in [18].

In the case of `O=C(/C=C/c1ccc(F)cc1)N1CCN(C(=O)/C=C/c2ccc(C(F)(F)F)cc2)CC1`, the growth in [1] was 114%; in assay [2] it was 124%; in assay [3] it was 105%; in assay [4] it was 109%; in assay [5], 116%; in assay [6] it was 118%. The growth in assay [7] is 122%; in [8], 113%; in [9], 123%; in [10], 113%; in assay [11], 113%; in assay [12] it was 115%. In addition, the growth in assay [13] is 104%; in [14], 106%; in assay [15], 98.2%; in [16], 98%; in assay [17] it was 102%; in [18], 108%.

`c1ccc(-c2nnn(-c3ccccc3)n2)cc1`: the growth is 89% in [1]; 98.6% in assay [2]; 107% in assay [3]; 105% in [4]; 106% in [5]; 106% in [6]. Also, the growth was 104% in assay [7]; 111% in assay [8]; 112% in [9]; 116% in assay [10]; 108% in assay [11]; 87.5% in assay [12]. Further, the growth was 106% in [13]; 113% in assay [14]; 71% in [15]; 97.3% in assay [16]; 107% in [17]; 107% in assay [18].

In the case of `CC(SC(C)C(=O)N/N=C/c1cccc(Cl)c1)C(=O)N/N=C\c1cccc(Cl)c1` (centres undefined), the growth in assay [1] was 15.8%; in [2], 64.4%; in assay [3] it was 68.1%; in assay [4], 115%; in assay [5], -11.1% (active); in [6], 90.5%. Also, the growth in [7] was 70.3%; in assay [8], -30.2% (active); in [9], 86%; in assay [10], 94.5%; in assay [11], 87.8%; in assay [12], 102%. The growth in [13] was 72.8%; in assay [14], 27.7%; in assay [15], 49.1%; in assay [16] it was 2.39% (active); in [17], 96.5%; in assay [18] it was 71.7%.

Regarding `CC(C)C/C=C/C=C/C(=O)N[C@@H](CC(N)=O)C(=O)N[C@@H]1C(=O)N[C@H](c2ccc(O)cc2)C(=O)N[C@H](CCCN)C(=O)N[C@H]([C@@H](C)O)C(=O)N[C@H](c2ccc(O)cc2)C(=O)N[C@H](c2ccc(O)cc2)C(=O)N[C@H]([C@H](C)O)C(=O)N[C@H](Cc2ccccc2)C(=O)N[C@H](CCCN)C(=O)N[C@H](c2ccc(O[C@H]3O[C@@H](CO)[C@@H](O)[C@@H](O)[C@H]3O[C@@H]3O[C@H](CO)[C@H](O)[C@H](O)[C@@H]3O)cc2)C(=O)N[C@H]([C@H](C)O)C(=O)N[C@H](c2ccc(O)cc2)C(=O)NCC(=O)N[C@H](CC(C)C)C(=O)N[C@H](C)C(=O)N[C@H](c2ccc(O)c(Cl)c2)C(=O)O[C@@H]1C(N)=O`, the growth in assay [1] is 33.1%; in assay [2], 109%; in assay [3] it was 63.9%; in assay [4], 36.2%; in assay [5] it was 117%; in assay [6], 87.4%. Also, the growth in [7] is 96.6%; in assay [8], 117%; in assay [9], 67.3%; in [10], 96.9%; in assay [11], 94.9%; in assay [12] it was -2.76% (active). Moreover, the growth in assay [13] was 57.2%; in assay [14], 96.3%; in assay [15], 54.9%; in assay [16], 20.4%; in assay [17] it was 104%; in [18], 44.3%.

Regarding `CCN(C(=O)CCl)C(C)(C)C(SSSC(c1ccc(Cl)cc1)C(C)(C)N(CC)C(=O)CCl)c1ccc(Cl)cc1` (centres undefined), the growth is 17.6% in [1]; 51.7% in [2]; 77.9% in assay [3]; 107% in assay [4]; 49.3% in assay [5]; 87.5% in [6]. Moreover, the growth is 74.3% in assay [7]; 72.3% in [8]; 92.5% in [9]; 89.8% in assay [10]; 87.1% in [11]; 85.8% in assay [12]. For the same compound, the growth in assay [13] was 36.4%; in [14] it was 72.6%; in assay [15], 57.1%; in [16], 48%; in assay [17], 85.6%; in assay [18], 85.6%.

Regarding `CC(C)(C)c1ccc(OC(=O)Nc2ccccc2)cc1`, the growth in assay [1] is 76.3%; in [2], 105%; in assay [3] it was 105%; in assay [4], 106%; in assay [5] it was 113%; in assay [6], 110%. Besides, the growth in [7] is 107%; in assay [8] it was 105%; in [9], 103%; in [10], 106%; in assay [11], 99.7%; in assay [12], 87.5%. Besides, the growth in assay [13] was 107%; in [14], 106%; in [15], 110%; in assay [16], 97.4%; in assay [17] it was 107%; in assay [18], 104%.

As to `COc1cc(/C=C2\CN(C(=O)OC(C)(C)C)C/C(=C\c3ccc(O)c(OC)c3)C2=O)ccc1O`, the growth in assay [1] is 79.9%; in [2], 71.8%; in assay [3], 89.6%; in assay [4], 107%; in [5], 97.6%; in [6], 105%. Also, the growth in assay [7] was 110%; in assay [8], 98.6%; in assay [9] it was 91.3%; in [10], 102%; in assay [11] it was 92.1%; in assay [12] it was 85.4%. The growth in [13] is 99.4%; in assay [14], 99.9%; in assay [15] it was 85.9%; in assay [16], 68.6%; in assay [17], 106%; in assay [18] it was 99.1%.
